Compound activity (PubChem BioAssay)
This is one part of a sample in which hits are shown more often than they occur.
PRC2 inh – inhibitors of human EZH2/PRC2 methyltransferase; Q15910; PRC2 H3K27 methylation, DELFIA TRF, 1 h; inhibition, % at 12.5 µM; hit rate 0.35% among 57,000; AID 651548;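 active means mean inhibition of replicates at least 50% and every single replicate also reaching 50%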;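 further: dimethyl H3K27 on biotinylated H3 21-44 peptide detected by antibody; plate controls were median neutral control wells for no effect and median positive control wells for full effect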
Target sequence (Q15910 whole entry, looked up): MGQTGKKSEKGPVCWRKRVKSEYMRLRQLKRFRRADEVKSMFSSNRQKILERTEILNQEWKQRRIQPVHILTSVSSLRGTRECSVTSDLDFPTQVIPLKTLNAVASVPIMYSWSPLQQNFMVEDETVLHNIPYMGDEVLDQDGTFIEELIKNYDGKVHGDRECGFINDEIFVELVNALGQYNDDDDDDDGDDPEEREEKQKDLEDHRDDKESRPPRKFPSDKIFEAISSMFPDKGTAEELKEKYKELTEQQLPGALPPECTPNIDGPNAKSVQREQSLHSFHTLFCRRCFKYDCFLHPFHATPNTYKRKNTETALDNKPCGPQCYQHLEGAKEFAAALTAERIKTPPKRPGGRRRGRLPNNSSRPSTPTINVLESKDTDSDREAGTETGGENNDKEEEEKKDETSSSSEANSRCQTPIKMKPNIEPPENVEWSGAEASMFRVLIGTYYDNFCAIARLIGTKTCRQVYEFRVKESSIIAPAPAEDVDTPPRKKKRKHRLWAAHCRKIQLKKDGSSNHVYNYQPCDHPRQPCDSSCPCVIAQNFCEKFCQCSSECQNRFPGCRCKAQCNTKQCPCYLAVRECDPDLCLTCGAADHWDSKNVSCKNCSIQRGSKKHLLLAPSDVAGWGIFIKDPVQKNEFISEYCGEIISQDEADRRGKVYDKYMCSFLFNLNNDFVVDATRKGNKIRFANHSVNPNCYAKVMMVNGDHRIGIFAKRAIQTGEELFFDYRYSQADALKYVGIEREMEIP
* = called active by the depositor.

SMILES	PRC2 inh
CCn1c(SCc2nc3ccccc3c(=O)[nH]2)nnc1-c1cc2cccc(OC)c2o1	-0.5
CCCC(O)/C(=C/C1=C(C(=O)CC(CC(=O)O)OC(N)=O)C(=O)c2cccc(O)c2C1=O)CC(C(=O)O)[N+](C)(C)C (configuration not stated)	-0.5
O=C(NCCN1CCOCC1)C1CC(c2ccc(Cl)c(Cl)c2)=NO1 (configuration not stated)	9.1
Oc1ccc(CCCCC(CCc2ccc(O)cc2)O[C@@H]2OC[C@@H](O)[C@H](O)[C@H]2O)cc1 (some centres not stated)	11.4
O=c1c(O)c(-c2ccc(O)c(O)c2)oc2cc(O)cc(O)c12	61.9*
COC(=O)c1ccccc1NC(=O)COc1ccc2ccccc2c1Br	21.3
Cc1cc(Br)ccc1NC(=O)CSc1nnc(-c2ccccc2O)n1-c1ccccc1	-1.9
C[C@@H]1O[C@@H](O[C@H]2[C@H](Oc3cc(O)c4c(=O)cc(-c5ccc(O)cc5)oc4c3)O[C@H](CO)[C@@H](O)[C@@H]2O)[C@H](O)[C@H](O)[C@H]1O	-5.2
COc1cc(Cl)c(C)cc1NC(=O)CSc1nc2ccccc2s1	14.2
O=C(O)COc1ccc(Cl)cc1CO	-5.3
COc1cc([C@H]2OC[C@H]3[C@@H]2CO[C@@H]3c2ccc(O)c(OC)c2)ccc1O	79.7*
COc1ccc(OC)c(S(=O)(=O)N2CCC(C(=O)Nc3ccc(Cl)c(C(F)(F)F)c3)CC2)c1	24.5
COc1ccccc1NC(=O)C1=C(C)NC(SCC(N)=O)=C(C#N)C1c1ccccc1 (configuration not stated)	-1.9
[N-]=[N+]=NC[C@@H](Cc1ccccc1)NC(=O)Nc1ccccc1	-1.7
O=C(O)CC(CCc1ccccc1)OC1OC(CO)C(O)C(O)C1O (configuration not stated)	97.8*
O=C(CN1C(=O)c2ccccc2S1(=O)=O)Nc1ccc(Cl)c(Cl)c1	6.4
Cc1cc(C)c(C)c(S(=O)(=O)NCC(=O)Nc2ccc3c(c2)OCCO3)c1C	-2.5
Cc1sc2nc(SCc3nc4ccccc4[nH]3)n(-c3ccccc3)c(=O)c2c1C	-5.0
CC(=O)c1cc(C)c(O)c(COC2OC(CO)C(O)C(O)C2O)c1O (configuration not stated)	17.8
O=C1C(=O)N(Cc2ccco2)C(c2cccc(Cl)c2)C1C(=O)c1ccco1 (configuration not stated)	0.5
COC(=O)C1=COC(O[C@@H]2O[C@H](CO)[C@@H](O)[C@H](O)[C@H]2O)[C@H]2[C@@H]1[C@H](OC(=O)CCc1ccc(O)cc1)C[C@]2(C)O (some centres not stated)	2.1
O=c1cc(-c2ccc(O)c(O)c2)oc2c(C3O[C@H](CO)[C@H](O)[C@H](O)[C@H]3O)c(O)cc(O)c12 (some centres not stated)	81.4*
O=C(CSc1ncn(-c2ccccc2)n1)Nc1ccc(Cl)cc1Cl	11.8
Cc1cc(C)c(OCC(=O)Nc2cccc(NC(=O)c3ccccc3C)c2)c(Br)c1	2.5
O=C(C1=C[C@@H](c2ccc3c(c2)Cc2ccccc2-3)C[C@@H](OCc2ccc(CO)cc2)O1)N1CCCCC1	28.7
SMILES	PRC2 inh
Cc1sc(NC(=O)CCn2cnc3ccccc3c2=O)c(C#N)c1C	-6.6
COc1ccc(-c2cc(-c3cccs3)nc(SC(C(=O)O)c3ccccc3)c2C#N)cc1 (configuration not stated)	72.1*
Cc1cc(NC(=O)CSc2nc3ccccc3[nH]2)ccc1Br	7.9
CC(O)CCCc1cc(O)cc(O[C@@H]2O[C@H](CO)[C@@H](O)[C@H](O)[C@H]2O)c1 (some centres not stated)	5.4
CS(=O)(=O)N(CC(=O)Nc1ccc(Cl)c(Cl)c1)c1cc(Cl)cc(Cl)c1	5.4
CN(CC(=O)Nc1cccc(Cl)c1)S(=O)(=O)c1ccc2ccccc2c1	41.8
Cn1c(SCC(=O)c2ccc(F)cc2)nnc1-c1ccc(NC(=O)c2ccccc2Br)cc1	-5.2
N#Cc1ccc(NC(=O)CCCn2cc([N+](=O)[O-])cn2)cc1	-2.7
O=C1c2c(O)cc(O)cc2O[C@H](c2ccccc2)[C@H]1O	8.0
CC1(C)CC[C@]2(C(=O)O)CC[C@]3(C)C(=CCC4[C@@]5(C)CC[C@H](O[C@@H]6OC[C@H](O)[C@H](O)[C@H]6O)[C@@](C)(CO)C5CC[C@]43C)C2C1 (some centres not stated)	-12.0
COC(=O)c1ccc(NC(=O)CSc2nnc(-c3ccc(NC(C)=O)cc3)n2C)cc1	2.6
O=c1c(O)c(-c2ccccc2)oc2cc(O)cc(O)c12	-0.6
O=c1[nH]c(=S)c2c(n1N1CCOCC1)CCC2	4.1
O=c1c(O[C@@H]2OC[C@H](O)[C@H](O)[C@H]2O)c(-c2ccc(O)cc2)oc2cc(O)cc(O)c12	99.7*
C/C=C/[C@H](CC(=O)N(CCO)Cc1ccccc1)[Si](C)(C)c1ccc(OC)cc1	57.6*
COc1ccc(CCc2cc(OC)cc(=O)o2)cc1	52.1*
COC(=O)c1ccccc1NC(=O)CN1CCN(C)CC1	1.5
Cc1cc2oc(=O)cc(CN(C)Cc3ccccc3)c2cc1C(C)C	50.2*
CN(CC(=O)Nc1ccc(F)c(Cl)c1)S(=O)(=O)c1ccc2ccccc2c1	-4.3
O=S(=O)(NCc1ccccn1)c1ccc(Cl)c(Cl)c1Cl	-19.2
COC(=O)C1=COC(OC2OC(CO)C(O)C(O)C2O)C2C1C=CC2(O)CO (configuration not stated)	99.1*
